# Compounds with a hit are over-represented: about 31% of the library has one in this group of screens.
# CYP2C19 activ: increases human CYP2C19 enzyme activity. activation factor at 5 µM. 96,000 tested, under 10 active. recombinant CYP2C19, luciferin-H EGE luminescence; active compounds read high; 0 = fully inhibited enzyme, 1 = untreated enzyme. P33261;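 active = activation factor of at least 2 at 5 µM in the primary screen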;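 also: 0 = wells with 2.5 mM tranylcypromine and 1 = vehicle-only wells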
# CYP2C19 inh: inhibitors of human CYP2C19. P33261. CYP2C19 Supersomes, luciferin-H EGE luminescence, 30 min. inhibition, % at 5 µM. actives 21% (n = 96,000);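 active = CYP2C19 inhibition above a set limit at 5 µM in the primary screen, cut at about 50% in these data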;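 also: plate controls were negative control wells for no effect and 2.5 mM tranylcypromine positive control for full effect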
# CYP2C9 inhib: inhibitors of human CYP2C9. AID 777. P11712. actives 20% (n = 96,000). CYP2C9 Supersomes, luciferin-H conversion, luminescence. inhibition, % at 5 µM;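 active = blocking of liver enzyme CYP2C9 beyond about 50% at 5 µM, limit read from the data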
# PLAP act: activators of human placental alkaline phosphatase | actives 1.2% (n = 96,000) | activation fold at 20 µM | purified PLAP enzyme, luminescent substrate read-out; active compounds read high | AID 696 | P05187; in the data active = activation fold above about 2
# Target sequence (P05187 whole entry, looked up): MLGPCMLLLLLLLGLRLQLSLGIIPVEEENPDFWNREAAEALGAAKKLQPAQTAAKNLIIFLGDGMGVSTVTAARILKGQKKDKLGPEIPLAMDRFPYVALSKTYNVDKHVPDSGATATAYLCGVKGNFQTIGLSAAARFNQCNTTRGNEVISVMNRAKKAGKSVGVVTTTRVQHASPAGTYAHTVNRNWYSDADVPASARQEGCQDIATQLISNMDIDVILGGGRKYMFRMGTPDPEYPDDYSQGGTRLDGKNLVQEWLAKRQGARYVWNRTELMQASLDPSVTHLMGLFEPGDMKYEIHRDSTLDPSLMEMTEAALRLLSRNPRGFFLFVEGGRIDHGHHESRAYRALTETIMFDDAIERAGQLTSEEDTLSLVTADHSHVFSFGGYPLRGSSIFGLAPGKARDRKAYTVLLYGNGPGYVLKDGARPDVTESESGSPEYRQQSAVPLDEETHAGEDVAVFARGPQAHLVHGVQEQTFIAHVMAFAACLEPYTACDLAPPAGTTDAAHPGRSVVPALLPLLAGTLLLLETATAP
# CYP2C9 activ: increases human cytochrome P450 2C9 activity; recombinant CYP2C9, luciferin-H conversion, luminescence; active compounds read high; factor 1 = untreated enzyme, 0 = blocked; activation factor at 5 µM; P11712; actives 1.4% (n = 96,000);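 active = activation factor of 2 or more for CYP2C9 at a 5 µM dose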;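 also: 0 = sulfaphenazole-blocked wells and 1 = vehicle-only wells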
# * marks the source's active call; other numbers are inactive results.
SMILES,CYP2C19 activ,CYP2C19 inh,CYP2C9 inhib,PLAP act,CYP2C9 activ
Cc1ccc(-n2ccnc2SCC(=O)O)c(C)c1,0.9,5.7,24.0,1.1,0.8
CN(C)C(=O)Nc1cnc2ccccc2c1,1.1,-7.3,3.9,0.8,1
COc1ccc(S(=O)(=O)Nc2nnc(C)s2)cc1,0.9,12.1,47.5,1,0.5
O=C1CCN(S(=O)(=O)c2ccccc2)C2CCCCC12 (stereo not given),0.1,94.0*,36.2,1,0.6
O=C(COC(=O)c1ccccc1Nc1cccc(C(F)(F)F)c1)NCc1ccco1,0.6,38.4,57.6*,1,0.4
C=C(C)COc1ccc(-c2[nH]ncc2-c2ccccc2OC)c(O)c1,0.3,74.7*,89.3*,2.5*,0.1
O=C(c1ccc(F)cc1)N1CCC(N2CCCCCC2)CC1,1,2.9,2.4,1.6,1
COCCN1C(=O)c2ccc(C(=O)O)cc2C1=O,0.9,14.7,54.7*,1.5,0.5
O=C(O)CCN1/C(=C/C=Nc2ccccc2)Oc2ccccc21,1,0.8,-3.8,0.8,1
CC(C)(C)c1csc(NC(=O)c2ccc3nccnc3c2)n1,0.9,9.8,33.7,1.1,0.7
COC(=O)c1ccc(NS(=O)(=O)c2ccc3c(c2)oc(=O)n3C)cc1,0.1,89.1*,90.2*,1.2,0.1
O=S1(=O)C=CC(Nc2ccccc2)C1 (stereo not given),1,-4.2,-1.8,1,1
O=C(C1CCC1)N1CCc2cc(S(=O)(=O)NCC3COc4ccccc4O3)ccc21 (stereo not given),0.8,17.2,24.6,0.9,0.8
O=C1c2cccc3cccc(c23)C(=O)N1c1nncs1,1,3.9,-13.9,0.8,1.1
Cc1ccc2cc(C#N)c(N3CCCN(C(=O)C4CCCO4)CC3)nc2c1C (stereo not given),0.1,85.1*,82.2*,1.4,0.2
Cn1c(=NCC(O)COc2ccccc2)sc2ccccc21 (stereo not given),0,95.4*,43.8,1.5,0.6
Cc1nc(NC(=O)c2cc3c(C)nn(-c4ccccc4)c3s2)sc1C(=O)Nc1ccccc1,0.6,37.7,58.7*,2.3*,0.4
c1ccc(CCn2nnnc2CN2CCc3ccccc32)cc1,0,97.8*,86.3*,1.3,0.1
COc1ccc(C(=O)N2CCN=C2SC)cc1OC,1,4.5,-2.6,1.1,1
O=C(NC1CCCCCC1)C1CCN(S(=O)(=O)c2ccc(F)cc2)CC1,1,3.7,-2.6,1,1
Cc1cccc(Sc2nc(-c3ccccc3)ccc2C#N)c1,0.9,12.0,20.7,1,0.8
O=C1NC(c2ccccc2)=NC1(NS(=O)(=O)c1ccccc1)C(F)(F)F (stereo not given),1,2.3,9.7,1,0.9
Nc1c(C(=O)Nc2ccc3c(c2)OCCO3)nnn1CCc1ccccc1,0.4,57.3*,79.4*,0.5,0.2
Cn1c(=O)c(=O)n(C)c2cc(S(=O)(=O)Nc3ccc4c(c3)OCCO4)ccc21,1,-1.5,53.6*,0.9,0.5
Cc1cc(C)c(S(=O)(=O)Nc2cccc3nsnc23)c(C)c1,0.5,48.8,83.4*,1.1,0.2
SMILES,CYP2C19 activ,CYP2C19 inh,CYP2C9 inhib,PLAP act,CYP2C9 activ
O=C(CN1CCN(C(=O)c2c(F)cccc2F)CC1)Nc1ccccc1F,0.8,24.7,8.4,1,0.9
Cc1cccc(C)c1NC(=O)CSc1nnnn1C,1.1,-13.3,-16.1,1.4,1.2
COc1cc(NC(=O)CS(=O)(=O)c2ccccc2)cc(OC)c1OC,0.3,66.2*,31.2,0.9,0.7
COc1cc2c(cc1OC)C1=C(C#N)CN(CC(=O)O)CN1CC2,0.7,27.1,57.2*,1.8,0.4
O=S(=O)(c1ccc2nc(COc3ccc(Cl)cc3Cl)[nH]c2c1)N1CCOCC1,0.5,50.7*,57.8*,1.7,0.4
CC(CCc1ccccc1)NC(=O)c1ccc(Cl)nc1 (stereo not given),0.7,26.0,20.2,0.9,0.8
O=C(CSc1nnc(COc2ccc(Cl)cc2)o1)N1c2ccccc2CCc2ccccc21,0.7,27.5,74.1*,1,0.3
Clc1ccc(Cn2ncc3c(N4CCOCC4)ncnc32)cc1,0.3,67.1*,19.7,1,0.8
CCOC(=O)c1c(-c2ccc(Cl)cc2)c(C#N)c(=O)n(N)c1N,0.8,15.9,-3.6,1,1

# Bioassay records from PubChem.
